Test results taken from ChEMBL document CHEMBL1201862, “PubChem BioAssay data set” (2004).
The campaign covered roughly 350,000 compounds. About 700 (0.2%) were called active. The rule behind the calls is not given here. Only a selection was taken, and actives are over-represented in it overall.

What follows are molecules tested against RecQ-like DNA helicase BLM (Homo sapiens) (UniProt P54132) (assay: qHTS Assay for Inhibitors of Bloom's syndrome helicase (BLM).).
Sequence of RecQ-like DNA helicase BLM (Homo sapiens) (P54132 whole entry): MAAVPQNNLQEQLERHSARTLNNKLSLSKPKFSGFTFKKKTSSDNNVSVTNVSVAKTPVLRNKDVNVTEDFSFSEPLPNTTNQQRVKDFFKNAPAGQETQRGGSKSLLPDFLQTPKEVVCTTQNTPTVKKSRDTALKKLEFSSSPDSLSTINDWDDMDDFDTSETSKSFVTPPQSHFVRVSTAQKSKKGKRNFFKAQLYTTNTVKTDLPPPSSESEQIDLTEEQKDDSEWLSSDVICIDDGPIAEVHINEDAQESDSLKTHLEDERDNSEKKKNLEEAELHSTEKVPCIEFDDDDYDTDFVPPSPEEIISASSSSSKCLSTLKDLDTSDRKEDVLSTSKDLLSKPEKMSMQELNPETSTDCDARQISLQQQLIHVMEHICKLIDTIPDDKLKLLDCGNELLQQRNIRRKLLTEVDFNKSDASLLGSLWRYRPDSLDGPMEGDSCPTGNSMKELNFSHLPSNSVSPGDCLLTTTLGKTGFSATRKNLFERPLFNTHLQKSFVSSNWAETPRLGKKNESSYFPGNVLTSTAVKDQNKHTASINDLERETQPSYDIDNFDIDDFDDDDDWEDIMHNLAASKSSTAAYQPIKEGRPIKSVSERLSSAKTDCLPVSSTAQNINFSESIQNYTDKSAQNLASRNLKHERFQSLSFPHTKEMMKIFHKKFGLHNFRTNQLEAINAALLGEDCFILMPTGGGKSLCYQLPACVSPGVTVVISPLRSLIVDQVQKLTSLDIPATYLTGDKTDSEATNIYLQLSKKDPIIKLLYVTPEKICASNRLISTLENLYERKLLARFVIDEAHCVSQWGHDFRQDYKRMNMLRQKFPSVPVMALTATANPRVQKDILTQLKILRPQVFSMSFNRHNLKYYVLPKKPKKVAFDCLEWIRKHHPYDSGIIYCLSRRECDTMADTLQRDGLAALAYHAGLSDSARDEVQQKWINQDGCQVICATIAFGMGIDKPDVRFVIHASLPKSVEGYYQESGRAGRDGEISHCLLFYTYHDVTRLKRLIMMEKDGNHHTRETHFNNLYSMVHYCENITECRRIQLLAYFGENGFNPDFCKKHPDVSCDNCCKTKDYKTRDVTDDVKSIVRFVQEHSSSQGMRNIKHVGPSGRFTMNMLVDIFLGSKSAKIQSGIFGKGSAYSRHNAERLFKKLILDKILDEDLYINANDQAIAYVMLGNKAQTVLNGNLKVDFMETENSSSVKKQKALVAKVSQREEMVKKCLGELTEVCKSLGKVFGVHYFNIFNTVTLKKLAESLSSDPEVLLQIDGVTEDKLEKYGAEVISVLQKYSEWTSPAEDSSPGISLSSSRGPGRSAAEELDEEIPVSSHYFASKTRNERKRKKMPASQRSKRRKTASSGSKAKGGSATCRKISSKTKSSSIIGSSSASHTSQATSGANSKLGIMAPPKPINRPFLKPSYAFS
Format: functional
In the case of N[C@H](Cc1ccc(O)c(O)c1)C(=O)O, the Potency is reported as 28.2 µM (active).
